# Laboratory results: PubChem BioAssay (EPA / NIEHS)
# Inconclusive results are not listed. Activity calls are given as the source filed them. Rule for the calls: active = hit-call score of the fitted dose curve at least 0.9, where 1 is the maximum; inconclusive = response in the unintended direction; inactive = score below 0.9.
# Key:
# [1] = ACEA_AR_antagonist_AUC_viability: ACEA Biosciences xCELLigence Real-Time Cell Analysis on Androgen Receptor Antagonism for Viability (AID 2283776);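 note: area under impedance growth curve at 80 h after dosing as viability; hits lower the growth signal relative to DMSO meaning cytotoxicity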
# Procedure, shortened: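 22Rv1 human prostate cancer cells were seeded on electrode plates, monitored overnight, then exposed to eight 1:4 dilutions from 100 uM final. Impedance-based growth kinetics at 80 h gave an AUC viability endpoint normalized to DMSO.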
# [2] = ACEA_ER_AUC_viability: ACEA Biosciences xCELLigence Real-Time Cell Analysis on Estrogen Receptor Agonism for Viability (AID 2283782);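 note: continuous compound exposure with impedance area under curve over 80 h; hit means loss of impedance signal meaning reduced cell growth or viability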
# Procedure, shortened: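 T-47D; phenol red-free RPMI1640 + 10% CS-FBS; 8 conc., 1:4 serial, max 100 uM final, ≤0.5% DMSO; n = 2; continuous exposure; impedance monitored to 80 h post-dose; AUC vs DMSO.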
# [3] = tested on: frog Estrogen Receptor (ESR1), gene 398734; assay: ATG_frER1_XSP1: Attagene TRANS-FACTORIAL Multi-Species (XSP1) HepG2 Assay for frog Estrogen Receptor (ESR1) (AID 2283777)
# Procedure, shortened: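 Human hepatoma HepG2 cells carried transiently transfected multiplexed Gal4-driven reporters and were exposed to test chemicals for 24 hours. Transcripts were quantified by fluorescent RT-PCR with capillary electrophoresis, referenced to DMSO.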
# [4] = molecular target: chicken Estrogen Receptor (ESR1), ESR1 (gene 396099) (UniProt P06212); assay: ATG_chERa_XSP1: Attagene TRANS-FACTORIAL Multi-Species (XSP1) HepG2 Assay for chicken Estrogen Receptor (ESR1) (AID 2283779)
# Procedure, shortened: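 Human liver HepG2, transient MRTU transfection (NR-Gal4 chimeras, GAL4-UAS reporters); 24 h compound exposure; 3 nM 6-alpha-fluorotestosterone in medium. Total RNA → RT-PCR → 6-FAM primer extension → HpaI → CE. Positive direction vs DMSO baseline.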
# [5] = tested on: turtle Estrogen Receptor (ESR1), gene 101933533; assay: ATG_trERa_XSP1: Attagene TRANS-FACTORIAL Multi-Species (XSP1) HepG2 Assay for turtle Estrogen Receptor (ESR1) (AID 2283781)
# Procedure, shortened: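 Activity was taken as gain of reporter transcript over DMSO controls. HepG2 cells carrying GAL4-UAS-driven reporters were exposed for 24 h before RNA was extracted and reporter sequences were measured by fluorescence after capillary separation.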
# [6] = molecular target: Estrogen receptor beta (Homo sapiens) (UniProt Q92731); assay: ATG_hERb_XSP1: Attagene TRANS-FACTORIAL Multi-Species (XSP1) HepG2 Assay for human Estrogen Receptor (ESR2) (AID 2283788)
# Procedure, shortened: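 Measured endpoint is transcriptional gain of signal from a GAL4-UAS reporter controlled by chimeric ERβ in HepG2 liver cells. Exposure lasts 24 h alongside 3 nM 6-alpha-fluorotestosterone, with DMSO as negative control.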
# [7] = ATG_M_06_XSP1: Attagene TRANS-FACTORIAL Multi-Species (XSP1) HepG2 Assay for M06 Transcription Factor (Internal Marker) (AID 2283790)
# Procedure, shortened: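 Transfected HepG2 multi-reporter system treated 24 h in the presence of 3 nM 6-alpha-fluorotestosterone. The M06 internal marker transcript was quantified by RT-PCR with capillary electrophoresis as a background control, and gain of signal was scored versus DMSO.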
# [8] = ATG_M_61_XSP1: Attagene TRANS-FACTORIAL Multi-Species (XSP1) HepG2 Assay for M61 Transcription Factor (Internal Marker) (AID 2283797)
# Procedure, shortened: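 HepG2 cells transiently transfected with multiplexed GAL4-driven reporter units, dosed 24 h with 3 nM 6-alpha-fluorotestosterone present. Reporter mRNA quantified by RT-PCR, 6-FAM labelling, HpaI digestion and capillary electrophoresis; internal-marker background control, gain of signal versus DMSO.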
# [9] = molecular target: Peroxisome proliferator-activated receptor gamma (Homo sapiens) (UniProt P37231); assay: ATG_hPPARg_XSP1: Attagene TRANS-FACTORIAL Multi-Species (XSP1) HepG2 Assay for human Peroxisome Proliferator-activated Receptor gamma (PPARg) (AID 2283800)
# Procedure, shortened: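 HepG2 cells transiently transfected with GAL4-UAS reporter units carrying chimeric NR-Gal4 proteins; 3 nM 6-alpha-fluorotestosterone present. After 24 h dosing, reporter mRNA quantified by RT-PCR and capillary electrophoresis; gain of signal relative to DMSO.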
# [10] = molecular target: mouse Peroxisome Proliferator-activated Receptor gamma (PPARg), Pparg (gene 19016) (UniProt P37238); assay: ATG_mPPARg_XSP1: Attagene TRANS-FACTORIAL Multi-Species (XSP1) HepG2 Assay for mouse Peroxisome Proliferator-activated Receptor gamma (PPARg) (AID 2283802)
# Procedure, shortened: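 HepG2 cells transiently transfected with GAL4-UAS reporter units driven by mouse PPARg–GAL4 chimera; 3 nM 6-alpha-fluorotestosterone present. After 24 h dosing, reporter mRNA quantified by RT-PCR, fluorescent labelling and capillary electrophoresis; gain of signal versus DMSO.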
# [11] = molecular target: Nuclear receptor subfamily 1 group I member 2 (Mus musculus) (UniProt O54915); assay: ATG_mPXR_XSP1: Attagene TRANS-FACTORIAL Multi-Species (XSP1) HepG2 Assay for mouse Pregnane X Receptor (PXR) (AID 2283803)
# Procedure, shortened: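 Transiently transfected HepG2 cells expressing a receptor-Gal4 chimera drive a GAL4-UAS reporter; 3 nM 6-alpha-fluorotestosterone included. Reporter mRNA read 24 h post-dose by RT-PCR and capillary electrophoresis; gain of signal relative to DMSO.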
# [12] = molecular target: frog Thyroid hormone Receptor alpha (TRa), thra-a (gene 397942) (UniProt P15204); assay: ATG_frTRa_XSP1: Attagene TRANS-FACTORIAL Multi-Species (XSP1) HepG2 Assay for frog Thyroid hormone Receptor alpha (TRa) (AID 2283804)
# Procedure, shortened: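 HepG2 cells transiently transfected with frog TRa-GAL4 chimeric reporter units, dosed 24 hr with 3 nM 6-alpha-fluorotestosterone present; reporter mRNA quantified by RT-PCR, fluorescent labelling and capillary electrophoresis, gain of signal versus DMSO.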
# [13] = tested on: turtle Thyroid Hormone Receptor, alpha (TRa), gene 101949057; assay: ATG_trTRa_XSP1: Attagene TRANS-FACTORIAL Multi-Species (XSP1) HepG2 Assay for turtle Thyroid Hormone Receptor, alpha (TRa) (AID 2283806)
# Procedure, shortened: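 HepG2 cells transiently transfected with GAL4-UAS reporter units and chimeric receptor-Gal4 constructs, with 3 nM 6-alpha-fluorotestosterone present. Reporter mRNA was quantified 24 h after dosing by RT-PCR, 6-FAM labelling and capillary electrophoresis; gain of signal versus DMSO.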
# AR (gene 367) [14] = molecular target: AR (gene 367) (UniProt P10275); assay: ACEA_AR_agonist_80hr: ACEA Biosciences xCELLigence Real-Time Cell Analysis on Androgen Receptor Agonism for Proliferation (AID 2283783);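 note: hits increase impedance growth signal above DMSO baseline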
# Procedure, shortened: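 Androgen-driven proliferation in 22Rv1 cells is tracked as electrical impedance, taken 80 h after continuous exposure to compound (eight concentrations, 1:4 steps, maximum 100 uM final). Activity is fitted in the positive direction with DMSO as baseline.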
# [15] = STM_H9_NormalizedViability: Cytotoxicity Assessment at 120 hours in the Stemina devTOX quickPredict H9 human embryonic stem cell (hESC)-based Assay (AID 2283784)
# Procedure, shortened: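 Pluripotent H9 cells dosed, fresh medium plus compound q24h → cell layer read by CellTiter-Fluor → RFU blank-corrected, normalized to DMSO 0.1% mean. Loss-of-signal fit, DMSO as baseline.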
# AR (gene 367) [16] = molecular target: AR (gene 367) (UniProt P10275); assay: ACEA_AR_antagonist_80hr: ACEA Biosciences xCELLigence Real-Time Cell Analysis on Androgen Receptor Antagonism for Proliferation (AID 2283787);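 note: hits lower the impedance growth signal relative to DMSO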
# Procedure, shortened: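 Growth-kinetic antagonist readout in 22Rv1 cells, taken 80 h after continuous compound exposure. Activity fitted as signal loss relative to DMSO negative control.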
# Chain of AR (gene 367) (P10275 whole entry, looked up): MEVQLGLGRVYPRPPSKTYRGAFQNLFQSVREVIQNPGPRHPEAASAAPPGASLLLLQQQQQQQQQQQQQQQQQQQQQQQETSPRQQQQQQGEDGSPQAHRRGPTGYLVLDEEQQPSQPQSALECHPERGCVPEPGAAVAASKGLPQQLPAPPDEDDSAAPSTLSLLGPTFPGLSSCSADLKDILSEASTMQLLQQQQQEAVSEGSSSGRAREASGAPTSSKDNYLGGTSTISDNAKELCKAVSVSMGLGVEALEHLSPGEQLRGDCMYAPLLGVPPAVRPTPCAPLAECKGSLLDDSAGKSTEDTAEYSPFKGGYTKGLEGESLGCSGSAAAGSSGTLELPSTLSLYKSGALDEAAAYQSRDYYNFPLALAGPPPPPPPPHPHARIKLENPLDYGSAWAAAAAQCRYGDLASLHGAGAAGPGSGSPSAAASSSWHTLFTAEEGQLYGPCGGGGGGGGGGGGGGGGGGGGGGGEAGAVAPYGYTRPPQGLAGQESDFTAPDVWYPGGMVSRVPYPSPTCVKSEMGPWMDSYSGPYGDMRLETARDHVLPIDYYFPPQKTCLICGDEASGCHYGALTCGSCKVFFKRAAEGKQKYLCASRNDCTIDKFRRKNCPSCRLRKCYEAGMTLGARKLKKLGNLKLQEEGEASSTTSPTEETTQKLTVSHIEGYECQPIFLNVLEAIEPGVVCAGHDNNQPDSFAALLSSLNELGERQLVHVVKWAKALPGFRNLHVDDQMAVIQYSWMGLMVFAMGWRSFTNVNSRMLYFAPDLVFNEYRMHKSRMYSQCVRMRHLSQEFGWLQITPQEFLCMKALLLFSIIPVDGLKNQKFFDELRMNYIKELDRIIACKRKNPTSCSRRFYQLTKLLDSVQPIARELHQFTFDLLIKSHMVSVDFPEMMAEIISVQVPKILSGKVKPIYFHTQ
# Chain of Estrogen receptor beta (Homo sapiens) (Q92731 whole entry, looked up, the tested form may be a part): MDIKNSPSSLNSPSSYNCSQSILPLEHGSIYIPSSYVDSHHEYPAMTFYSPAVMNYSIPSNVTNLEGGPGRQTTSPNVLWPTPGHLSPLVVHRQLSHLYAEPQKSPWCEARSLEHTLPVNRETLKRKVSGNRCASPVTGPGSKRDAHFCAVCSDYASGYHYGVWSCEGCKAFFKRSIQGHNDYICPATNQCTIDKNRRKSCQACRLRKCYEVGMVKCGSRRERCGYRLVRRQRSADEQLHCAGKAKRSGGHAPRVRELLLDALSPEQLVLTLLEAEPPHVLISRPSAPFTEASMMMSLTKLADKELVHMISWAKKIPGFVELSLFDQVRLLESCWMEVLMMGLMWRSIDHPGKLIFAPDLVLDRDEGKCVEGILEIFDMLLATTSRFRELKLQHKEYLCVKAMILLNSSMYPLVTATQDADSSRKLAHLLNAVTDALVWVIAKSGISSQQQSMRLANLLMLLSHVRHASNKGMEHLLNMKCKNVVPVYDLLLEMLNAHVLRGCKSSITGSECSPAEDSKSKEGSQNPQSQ
# Chain of chicken Estrogen Receptor (ESR1), ESR1 (gene 396099) (P06212 whole entry, looked up, the tested form may be a part): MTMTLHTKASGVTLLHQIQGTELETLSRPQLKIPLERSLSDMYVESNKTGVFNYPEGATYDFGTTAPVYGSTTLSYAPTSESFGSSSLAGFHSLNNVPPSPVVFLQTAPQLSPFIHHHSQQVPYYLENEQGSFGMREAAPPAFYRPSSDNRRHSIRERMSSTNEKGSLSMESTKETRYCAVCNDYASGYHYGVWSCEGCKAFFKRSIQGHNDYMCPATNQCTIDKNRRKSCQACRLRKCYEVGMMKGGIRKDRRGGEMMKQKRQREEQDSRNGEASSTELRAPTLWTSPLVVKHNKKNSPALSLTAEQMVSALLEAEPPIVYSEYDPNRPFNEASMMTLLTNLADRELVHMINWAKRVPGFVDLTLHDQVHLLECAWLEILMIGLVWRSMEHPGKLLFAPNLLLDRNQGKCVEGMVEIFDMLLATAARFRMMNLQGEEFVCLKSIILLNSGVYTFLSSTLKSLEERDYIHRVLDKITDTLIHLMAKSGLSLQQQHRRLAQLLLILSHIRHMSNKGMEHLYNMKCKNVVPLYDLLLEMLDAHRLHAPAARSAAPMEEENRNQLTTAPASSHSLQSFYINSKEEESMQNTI
# Chain of Peroxisome proliferator-activated receptor gamma (Homo sapiens) (P37231 whole entry, looked up, the tested form may be a part): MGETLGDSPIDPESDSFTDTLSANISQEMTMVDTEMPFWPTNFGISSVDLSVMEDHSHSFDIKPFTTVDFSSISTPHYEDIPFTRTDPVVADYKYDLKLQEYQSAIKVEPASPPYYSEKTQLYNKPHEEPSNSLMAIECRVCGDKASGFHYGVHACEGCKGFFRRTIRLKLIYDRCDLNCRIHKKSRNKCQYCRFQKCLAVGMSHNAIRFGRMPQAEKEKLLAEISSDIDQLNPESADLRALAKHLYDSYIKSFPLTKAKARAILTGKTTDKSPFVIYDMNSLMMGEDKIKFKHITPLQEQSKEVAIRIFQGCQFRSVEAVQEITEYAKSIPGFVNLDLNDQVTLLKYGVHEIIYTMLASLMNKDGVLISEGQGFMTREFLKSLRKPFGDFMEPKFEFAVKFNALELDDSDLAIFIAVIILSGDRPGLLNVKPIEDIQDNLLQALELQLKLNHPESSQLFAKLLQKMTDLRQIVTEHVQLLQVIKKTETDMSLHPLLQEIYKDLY
# Chain of mouse Peroxisome Proliferator-activated Receptor gamma (PPARg), Pparg (gene 19016) (P37238 whole entry, looked up, the tested form may be a part): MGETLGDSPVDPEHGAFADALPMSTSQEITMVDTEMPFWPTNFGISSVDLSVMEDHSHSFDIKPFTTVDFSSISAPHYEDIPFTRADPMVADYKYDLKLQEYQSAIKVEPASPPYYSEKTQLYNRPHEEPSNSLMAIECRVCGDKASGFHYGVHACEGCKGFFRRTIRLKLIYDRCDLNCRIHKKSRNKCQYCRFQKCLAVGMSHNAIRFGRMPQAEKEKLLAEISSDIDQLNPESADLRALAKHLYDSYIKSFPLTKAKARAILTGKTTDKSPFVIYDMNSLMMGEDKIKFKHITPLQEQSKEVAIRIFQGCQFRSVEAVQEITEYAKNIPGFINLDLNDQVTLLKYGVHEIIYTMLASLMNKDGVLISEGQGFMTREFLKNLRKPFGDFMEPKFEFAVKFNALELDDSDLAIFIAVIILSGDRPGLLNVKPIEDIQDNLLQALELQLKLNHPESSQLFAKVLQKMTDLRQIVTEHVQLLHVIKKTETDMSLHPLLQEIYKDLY
# Chain of Nuclear receptor subfamily 1 group I member 2 (Mus musculus) (O54915 whole entry, looked up, the tested form may be a part): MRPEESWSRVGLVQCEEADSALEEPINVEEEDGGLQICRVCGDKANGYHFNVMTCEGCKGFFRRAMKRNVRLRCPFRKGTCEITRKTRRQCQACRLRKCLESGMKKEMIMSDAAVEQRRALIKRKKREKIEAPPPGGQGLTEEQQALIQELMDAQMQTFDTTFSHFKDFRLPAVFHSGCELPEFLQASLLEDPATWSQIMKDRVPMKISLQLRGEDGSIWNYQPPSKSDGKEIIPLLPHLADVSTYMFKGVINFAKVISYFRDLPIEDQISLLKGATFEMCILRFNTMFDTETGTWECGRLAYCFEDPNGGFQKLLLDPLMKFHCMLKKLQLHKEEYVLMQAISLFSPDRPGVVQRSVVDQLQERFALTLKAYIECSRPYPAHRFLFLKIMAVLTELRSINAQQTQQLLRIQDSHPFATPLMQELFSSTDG
# Chain of frog Thyroid hormone Receptor alpha (TRa), thra-a (gene 397942) (P15204 whole entry, looked up, the tested form may be a part): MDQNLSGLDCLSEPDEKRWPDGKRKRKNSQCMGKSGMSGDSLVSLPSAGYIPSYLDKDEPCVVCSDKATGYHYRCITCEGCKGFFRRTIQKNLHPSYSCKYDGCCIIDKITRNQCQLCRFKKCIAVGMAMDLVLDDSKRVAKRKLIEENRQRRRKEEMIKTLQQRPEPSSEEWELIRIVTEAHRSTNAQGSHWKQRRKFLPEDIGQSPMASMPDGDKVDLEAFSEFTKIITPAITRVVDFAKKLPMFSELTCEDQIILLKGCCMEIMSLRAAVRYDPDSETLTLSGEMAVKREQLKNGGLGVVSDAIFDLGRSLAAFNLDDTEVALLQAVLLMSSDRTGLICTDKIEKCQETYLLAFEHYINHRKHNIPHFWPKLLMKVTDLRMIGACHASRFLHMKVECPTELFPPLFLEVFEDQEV
smiles,measurement,setting,value
CCCCc1nc2cccnc2n1Cc1ccc(-c2ccccc2-c2nnn[nH]2)cc1,AC50,[1],50 µM (active)
CC(=O)OCC(COC(C)=O)OC(C)=O,outcome,[1],inactive
same,outcome,[2],inactive
CC(=O)O,outcome,[1],inactive
CCCCC(CC)COC(=O)CCCCCCCC(=O)OCC(CC)CCCC (stereo not drawn),outcome,[1],inactive
CN(C)C(=O)NC1(c2ccccc2)CCN(CCC[C@]2(c3ccc(Cl)c(Cl)c3)CCCN(C(=O)c3ccccc3)C2)CC1,AC50,[1],16.7 µM (active)
same,AC50,[2],14.6 µM (active)
CCCC(=O)O,outcome,[1],inactive
CC(C)c1cccc(C(C)C)c1,outcome,[1],inactive
same,outcome,[2],inactive
Oc1ccc(O)cc1,AC50,[1],50 µM (active)
same,AC50,[2],11.3 µM (active)
Cc1occc(=O)c1O,outcome,[1],inactive
COc1ccc(C(=O)Nc2nc3ccccc3c(NCc3ccccc3)c2C#N)cc1,AC50,[1],23.5 µM (active)
same,outcome,[2],inactive
C=CCCCCCCCCCCCC,outcome,[1],inactive
Cn1cnc2c1c(=O)[nH]c(=O)n2C,outcome,[1],inactive
COC(=O)CCCC(=O)OC,outcome,[1],inactive
NC=O,outcome,[1],inactive
CC(C)(O)c1ccc(CNC(=O)c2cccnc2Oc2ccc(F)cc2)cc1,outcome,[1],inactive
CCc1cc(C2=C(C(=O)O)N(c3ccccc3C(F)(F)F)S(=O)(=O)c3ccccc32)cc2c1OCO2,AC50,[1],25 µM (active)
same,AC50,[2],15.8 µM (active)
c1ccc2occc2c1,outcome,[1],inactive
CCCCC(CC)COP(=O)(OCC(CC)CCCC)OCC(CC)CCCC (stereo not drawn),AC50,[1],16.8 µM (active)
O=[Si]=O,outcome,[1],inactive
CC(C)c1cccc(C(C)C)c1NC(=O)NS(=O)(=O)c1cc(C(C)(C)O)co1,AC50,[1],19 µM (active)
CCCCC(CC)CO (stereo not drawn),outcome,[1],inactive
CCCCCCC(CCCCCCCCCCC(=O)OCC(COC(C)=O)OC(C)=O)OC(C)=O (stereo not drawn),outcome,[1],inactive
Cc1ccc(C(C)(C)C)c(O)c1,outcome,[1],inactive
same,AC50,[2],75.6 µM (active)
O=C(O)c1[nH]n(-c2ccc(S(=O)(=O)O)cc2)c(=O)c1N=Nc1ccc(S(=O)(=O)O)cc1,outcome,[1],inactive
CCCC[C@H]1CN(CC2CCOCC2)C(=O)OC12CCN(C1(C)CCN(C(=O)c3c(C)ncnc3C)CC1)CC2,outcome,[1],inactive
CC(=O)O[C@]1(C(C)=O)CC[C@H]2[C@@H]3C=C(Cl)C4=CC(=O)[C@@H]5C[C@@H]5[C@]4(C)[C@H]3CC[C@@]21C,AC50,[1],0.0607 µM (active)
same,AC50,[3],4.61 µM (active)
same,AC50,[4],5.26 µM (active)
same,AC50,[5],3.25 µM (active)
same,AC50,[6],8.21 µM (active)
same,outcome,[7],inactive
same,outcome,[8],inactive
same,outcome,[9],inactive
same,AC50,[10],20.2 µM (active)
same,AC50,[11],0.347 µM (active)
same,outcome,[12],inactive
same,outcome,[13],inactive
CCCCOC(=O)CCCCC(=O)OCCCC,outcome,[1],inactive
O=C1c2c(O)cccc2Cc2cccc(O)c21,outcome,[1],inactive
same,outcome,[2],inactive
O=C(N[C@@H](c1ccccc1)[C@@H]1CCCCN1)c1cccc(C(F)(F)F)c1Cl,AC50,[1],39.5 µM (active)
same,AC50,[2],15.3 µM (active)
O=C(O)CN(CC(=O)O)CC(=O)O,outcome,[1],inactive
same,outcome,[2],inactive
O=C1NC(=O)C(c2ccccc2)(c2ccccc2)N1,AC50,[1],28.7 µM (active)
same,outcome,[2],inactive
CN(C)CCCN(C)CCCN(C)C,outcome,[1],inactive
same,outcome,[2],inactive
O=C(O)CC(O)(CC(=O)O)C(=O)O,outcome,[1],inactive
same,outcome,[2],inactive
CCC(C)N(C)C(=O)c1cc2ccccc2c(-c2ccccc2Cl)n1 (stereo not drawn),AC50,[1],40.9 µM (active)
same,outcome,[2],inactive
same,outcome,AR (gene 367) [14],inactive
same,outcome,[15],inactive
same,AC50,AR (gene 367) [16],46.4 µM (active)
COc1ccc(OC(F)(F)F)cc1CN[C@H]1CCCN[C@H]1c1ccccc1,AC50,[1],67 µM (active)
same,AC50,[2],14.9 µM (active)
O=C1OC(c2ccc(O)cc2)(c2ccc(O)cc2)c2ccccc21,AC50,[1],19.8 µM (active)
same,AC50,[2],92 µM (active)
same,outcome,AR (gene 367) [14],inactive
same,outcome,[15],inactive
same,AC50,AR (gene 367) [16],20.6 µM (active)
CO[C@@H]1COCC[C@@H]1N[C@@H]1CC[C@@](C(=O)N2CCc3ncc(C(F)(F)F)cc3C2)(C(C)C)C1,outcome,[1],inactive
same,AC50,[2],21.3 µM (active)
NC1CCCCC1,outcome,[1],inactive
same,outcome,[2],inactive
CCCCCCCCCCCCCCOS(=O)(=O)O,AC50,[1],42.3 µM (active)
same,AC50,[2],74.5 µM (active)
CCCCCCC(C=O)=Cc1ccccc1,AC50,[1],78.5 µM (active)
same,AC50,[2],74.7 µM (active)
COC(=O)CCC(=O)OC,outcome,[1],inactive
same,outcome,[2],inactive
Nc1nc(=S)c2[nH]cnc2[nH]1,AC50,[1],0.212 µM (active)
same,AC50,[2],0.237 µM (active)
same,outcome,AR (gene 367) [14],inactive
same,AC50,[15],3.32 µM (active)
same,AC50,AR (gene 367) [16],0.198 µM (active)
Cc1cn([C@H]2C=C[C@@H](CO)O2)c(=O)[nH]c1=O,AC50,[1],19.7 µM (active)
same,outcome,[2],inactive
OCC(CO)n1cnc(-c2ccc(F)cc2)c1-c1ccnc(Oc2ccccc2)n1,AC50,[1],21.1 µM (active)
same,outcome,[2],inactive
CC(C)COC(=O)CCCCC(=O)OCC(C)C,outcome,[1],inactive
same,outcome,[2],inactive
CC(=O)S[C@H](C(=O)N[C@H]1Cc2ccccc2[C@H]2CCC[C@@H](C(=O)O)N2C1=O)C(C)C,outcome,[1],inactive
same,outcome,[2],inactive
C/C=C/c1ccc(OC)cc1,outcome,[1],inactive
same,outcome,[2],inactive
S=c1[nH]c2ccccc2s1,outcome,[1],inactive
same,AC50,[2],91.9 µM (active)
CC(N)=O,outcome,[1],inactive
same,outcome,[2],inactive
